Laboratory results reported in PubChem BioAssay (NCI).
Compounds without any hit were thinned out: in the full panel of roughly 83,000, 20% have a hit.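 Each cell line was grown in a 96-well plate and treated with one concentration of compound for 48 hours. Values below 10 were considered active.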 Unmarked numbers belong to inactive results. Active and inactive are the calls of the source.

These molecules were tested on HCT-116 colon (assay: NCI-60 one-dose screen, 48 h (100 = growth as untreated, 0 = no growth, -100 = all killed)). Conditions: 10 µM unless noted.
Protocol: Growth inhibition of the HCT-116 human tumor cell line is measured as a screen for anti-cancer activity. Cells are grown in 96 well plates and exposed to the test compound for 48 hours. Compounds are tested at a single concentration, which is 10^-5 M for most compounds. The reported endpoint is percent growth (GI% or GIPRCNT), where numbers from 0 - 100% represent growth inhibition, and numbers from -100% - 0 represent cell death. For example, a value of 40 represents 60% growth inhibition. A value of 0 means no net growth occurred over the course of the experiment. A value of -40 indicates 40% of cells at the beginning of the experiment died by the end of the experiment. A value of -100 means all cells are dead at the end of the experiment.
NCI-60 Human Tumor Cell Lines Screen was performed using the standard one-dose NCI protocol, which is described in more detail at https://dtp.cancer.gov/discovery_development/nci-60/default.htm.
Compounds with GIPRCNT values below 10 were considered active. Activity score was based on GIPRCNT using the following formula: […]
Score is 0 for GIPRCNT values of 100 or above, 50 for GIPRCNT values of 0, and 100 for GIPRCNT values of -100.
COc1cc2c(c(OC)c1OC)C(=O)CC(c1cccc(NC(=O)c3cccc([N+](=O)[O-])c3)c1)O2 (stereo not given) was tested, and the growth was 16.4%.
Nc1nc(-c2ccccc2)c(N=Nc2ccc(Cl)cc2[N+](=O)[O-])s1 gave a growth of 97.1%.
O=C(COc1ccc(NC(=O)Nc2ccccc2)cc1)N=Nc1c(O)[nH]c2ccc([N+](=O)[O-])cc12 was tested, and the growth was -55.9% (active).
In the case of COC(=O)C[C@](O)(CCCC(C)(C)O)C(=O)O[C@H]1C(OC)=C[C@@]23CCCN2CCc2cc4c(cc2[C@@H]13)OCO4, the growth is reported as -29.4% (active).
With Cc1cc(=O)oc2cc(OCCCOc3ccc(/C=C/C(=O)Nc4ccccc4N)cc3)ccc12 the growth was 17.2%.
Cc1cccc(Nc2nc3ccccc3nc2/C=C/c2ccc(F)cc2)c1 was tested, and the growth was 81%.
Work on Cc1c(C(=O)NNC(=O)Nc2ccc(Cl)cc2)nnn1-c1ccc(Br)cc1 yielded a growth of 90.7%.
In the case of COc1ccc(/C=C2\C(=O)Nc3ccc(Cl)cc32)cc1OCc1ccccn1, the growth is reported as 21.1%.
CC(C)C(C(=O)O)n1c(O)c(/C=C2/C=c3cc4c(cc3=NC2=O)OCO4)sc1=S (stereo not given) showed a growth of 108%.
O=C(COc1ccc(NC(=O)Nc2ccc(Cl)c(Cl)c2)cc1)N=Nc1c(O)[nH]c2ccc([N+](=O)[O-])cc12 was tested, and the growth was 11.3%.
CC(=O)Nc1ccc(-c2cn(-c3cccc(C(=O)Nc4ccc(N5CCN(C)CC5)cc4)c3)nn2)cn1 showed a growth of 62.9%.
Molecule COc1cc2c(c(OC)c1OC)C(=O)CC(c1cccc(NC(=O)c3cccc(NC(=O)[C@H](C)NC(=O)OC(C)(C)C)c3)c1)O2 (stereo not given in full) has a growth of 41.2%.
CCOC(=O)C1=C(N)N(c2ccccc2)C2=C(C(=O)CC(C)(C)C2)C1c1ccc(N2CCOCC2)cc1 (stereo not given) gave a growth of 99.1%.
Molecule CCN(CC)c1ccc(/C=N/Nc2nc(-c3ccc(Br)cc3)cs2)c(O)c1 has a growth of 18.3%.
Cc1occc1C(=O)NN1C(=O)/C(=C/C=C/c2ccc([N+](=O)[O-])o2)SC1=S was tested, and the growth was -73.2% (active).
N#Cc1cnn(C(=O)c2ccccc2Br)c1NC(=O)c1ccc(Br)cc1Cl showed a growth of 103%.
Work on CCCCSc1nc(Nc2ccc(C(C)=O)cc2)c(C#N)c(-c2ccc(OC)cc2)n1 yielded a growth of 32.5%.
With CCOC(=O)C1=C(N)N(c2ccccc2)C2=C(C(=O)CC(C)(C)C2)C1c1ccccc1Cl (stereo not given) the growth was 41.3%.
N#Cc1c(-c2cccc(Cl)c2Cl)cc(-c2c[nH]c3ccccc23)[nH]c1=O showed a growth of 18.3%.
Molecule COc1c(F)ccc(C(=O)Nc2ccc3nc(NC(=O)C4CCCN(S(=O)(=O)c5ccc(C(F)(F)F)cc5)C4)sc3c2)c1F (stereo not given) has a growth of 63.4%.
Molecule CC(=O)Oc1ccc(/C=C/C(=O)N[C@@H](Cc2ccccc2)C(O)C(=O)NCc2ccccc2)cc1OC(C)=O (stereo not given in full) has a growth of 78.4%.
Work on Cc1ccc(-c2nc(C#N)c(S(=O)(=O)N3CCN(S(=O)(=O)c4ccc(Cl)cc4)CC3)o2)cc1 yielded a growth of 84.9%.
With CN1C(=O)/C(=C/c2ccc(C(=O)Nc3ncc(Cc4ccc(Cl)cc4Cl)s3)cc2)SC1=S the growth was 29.6%.
COc1ccc(N2N=C(c3ccc4c(c3)OCO4)CC2c2cccc(NC(=O)CCCNS(=O)(=O)c3ccc(F)cc3)c2)cc1 (stereo not given) was tested, and the growth was 49.9%.
CCCCSc1nc(Nc2ccc(S(N)(=O)=O)cc2)c(C#N)c(-c2ccc(Cl)cc2)n1 was tested, and the growth was 1.12% (active).
Cn1cc(-c2cc3nc(-c4c[nH]c5ccc(Br)cc45)cc(N)n3n2)c2ccccc21 was tested, and the growth was -90.6% (active).
COc1ccc(NC(=O)Cn2c3c(sc2=O)[C@H]2[C@@H](O)[C@@H](O)[C@H](O)[C@@H]2CS3)cc1 gave a growth of 103%.
In the case of O=C(NN1C(=O)/C(=C/C=C/c2ccc([N+](=O)[O-])o2)SC1=S)c1cccc(O)c1, the growth is reported as -77.1% (active).
With Brc1ccc(-c2n(Cc3ccc4ccccc4c3)c(-c3ccccc3)c(-c3ccccc3)[n+]2Cc2ccc3ccccc3c2)cc1 the growth was -97.9% (active).
For C=C1CC[C@@H]2[C@]3(C)COC(c4ccccc4)O[C@@H]3CC[C@@]2(C)[C@@H]1C/C=C1/C(=O)OCC1OC(C)=O (stereo not given in full), the growth was -94.7% (active).
CCCS(=O)(=O)N1CCCC(C(=O)Nc2nc3ccc(NC(=O)c4ccc(F)c(OC)c4F)cc3s2)C1 (stereo not given) was tested, and the growth was 31.1%.
N#Cc1c(-c2cccc(O)c2O)cc(-c2ccc3ccccc3c2)[nH]c1=O showed a growth of 34.5%.
In the case of O=C(NNc1nc2cc(C(F)(F)F)ccc2n2cccc12)c1cnccn1, the growth is reported as -94.6% (active).
For CC1(C)CC[C@]2(C(=O)Nc3ccc(Br)cc3)CC[C@]3(C)C(=CCC4[C@@]5(C)C[C@@H](O)[C@H](O)[C@@](C)(CO)C5CC[C@]43C)C2C1 (stereo not given in full), the growth was -15.8% (active).
In the case of CN(C)c1nc(NCCNS(=O)(=O)c2ccc(C(=O)/C=C/c3ccc(F)cc3)cc2)nc(Nc2ccc(F)cc2)n1, the growth is reported as -86.8% (active).
Molecule COc1ccc(-c2c(Nn3cnnn3)no[n+]2[O-])cc1 has a growth of 23.8%.
CC(=O)OC[C@@]1(C)C2CC[C@]3(C)C(CC=C4C5CC(C)(C)CC[C@]5(C(=O)Nc5ccc(C)cc5)CC[C@]43C)[C@@]2(C)C[C@@H](OC(C)=O)[C@@H]1OC(C)=O (stereo not given in full) showed a growth of 24.7%.
Work on CC1(C)CC[C@]2(C(=O)Nc3ccccc3)CC[C@]3(C)C(=CCC4[C@@]5(C)C[C@@H](O)[C@H](O)[C@@](C)(CO)C5CC[C@]43C)C2C1 (stereo not given in full) yielded a growth of 34.3%.
NS(=O)(=O)c1ccc(-n2cc(-c3cccc(NC(=O)c4cc(Cl)cc(Cl)c4)c3)nn2)cc1 gave a growth of 45.4%.
With O=C(/C=C/c1ccc(-c2ccccc2)cc1)c1nc2ccccc2n1Cc1ccc(F)cc1 the growth was 13.8%.
